According to PubChem BioAssay (NCI):
Values joined by “and” are separate entries in the source; they are usually repeats but may differ in a detail not shown here. Equal entries are not always repeated. The panel holds about 79,000 compounds, 15% with a hit somewhere; the sample as a whole holds those more often. Cut-off read from the data, not from the text of the source: active = growth inhibition above about 70%; inactive = the rest.

Tests used:
[1] = NCI Yeast Anticancer Drug Screen. Data for the rad50 strain (AID 155);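 note: 0% = growth of vehicle-only cultures of the same strain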; details: S. cerevisiae rad50 strain growth inhibition, hits give high values; at 50.0 µM unless noted
Outline: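 Inhibition values express reduced yeast growth in compound-treated cultures relative to vehicle-treated controls.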

[2] = NCI Yeast Anticancer Drug Screen. Data for the mec2-1 strain (AID 157); details: S. cerevisiae mec2-1 strain, hits give high values; at 50.0 µM unless noted
Outline: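 Readout is yeast growth inhibition, normalised to vehicle-treated controls, in the mec2-1 strain exposed to compound.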

[3] = NCI Yeast Anticancer Drug Screen. Data for the sgs1 mgt1 strain (AID 161);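 note: 0% = growth of cultures given vehicle only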; details: S. cerevisiae sgs1 mgt1 strain, hits give high values; at 50.0 µM unless noted
Outline: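 Percent growth inhibition was derived by comparing compound-exposed mutant yeast with vehicle-exposed cultures. The strain carries alterations in DNA damage repair.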

[4] = NCI Yeast Anticancer Drug Screen. Data for the cln2 rad14 strain (AID 165);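 note: 0% = growth equal to vehicle treated cultures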; details: S. cerevisiae cln2 rad14 strain, hits give high values; at 50.0 µM unless noted
Outline: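 Relative to vehicle controls, growth inhibition of compound-treated cln2 rad14 yeast was recorded.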

[5] = NCI Yeast Anticancer Drug Screen. Data for the bub3 strain (AID 167); details: S. cerevisiae bub3 mutant strain, hits give high values; at 50.0 µM unless noted
Outline: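 Steps: expose the mutant yeast strain to compound; grow alongside vehicle-treated cultures; measure growth; express inhibition against the vehicle cultures.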

[6] = NCI Yeast Anticancer Drug Screen. Data for the mlh1 rad18 strain (AID 175); details: S. cerevisiae mlh1 rad18 strain growth inhibition, hits give high values; at 50.0 µM unless noted
Outline: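 Test agents were incubated with a yeast strain of defined genotype (DNA damage repair defect). Inhibition of growth was derived by comparison with vehicle-exposed cultures.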

Measured: growth inhibition

C=C1C(=O)OC2CC1C(OC(C)=O)CC1(C)OC1CCC1(C)OC1CCC2(C)O (stereo not given)
inactive: [1] -4.4% | [2] -0.1% | [3] 1.05% | [4] -2.7% | [5] -9.55% | [6] -3.4%

COc1cc(OCc2ccc3oc(=O)c(-c4ccccc4)nc3c2)cc(OC)c1OC
inactive: [1] 16.6% | [2] 1% | [3] 2.2% | [4] 7.75% | [5] 19.2% | [6] 9.25%

COc1ccc(NS(=O)c2ccccc2)cc1 (stereo not given)
inactive: [1] 10.1% | [2] 1.2% | [3] 3.1% | [4] 6.65% | [5] -2.5% | [6] 7.65%

O=C1NC(=O)[C@@]2(CC[C@@H](O)C2)c2ccncc21
inactive: [1] 3.55% | [2] -42.6% | [3] -10.2% | [4] 16.4% | [5] -33.2% | [6] -86.5%

COc1ccccc1C1OC(N)=C(O)C1=O (stereo not given)
inactive: [1] -14.4% | [2] -5.15% | [3] 7.3% | [4] -15.3% | [5] -2.5% | [6] 13.9%

CCCCC(C(=O)O)N(C)C (stereo not given)
inactive: [1] -15.9% | [2] -11.3% | [3] -5.8% | [4] -0.5% | [5] 2.4% | [6] -20.4%

NC(COC(=O)NCCCl)C(=O)O (stereo not given)
inactive: [1] 12.7% | [2] -6.95% | [3] -0.35% | [4] -11.5% | [5] 22.1% | [6] 18.6%

COC(=O)c1cc(Cl)ccc1OCC(=O)Nc1ccccc1
inactive: [1] -6.3% | [2] -2.5% | [3] 13.4% | [4] -8.2% | [5] -6.55% | [6] -29.1%

CC(=O)OCCOCNC(=S)N/N=C(\C)c1ccco1
inactive: [1] -19.9% | [2] -8.3% | [3] 3.4% | [4] 3.8% | [5] -4.95% | [6] -11.9%

COc1ccc(C2S/C(=C\c3ccc(OC)cc3OC)C(=O)N2NC(=O)Cc2ccccc2)cc1 (stereo not given)
inactive: [1] -4.3% | [2] -50.6% | [3] 2.4% | [4] -59.6% | [5] -14.1% | [6] 5.05%

O=S(=O)(CCCl)c1ccc(Br)cc1
inactive: [1] 51.6% | [2] 44.6% | [3] 56.7% | [4] 18.8% | [5] 39.4% | [6] 57.5%

C=C(Br)CNC(=O)CCC(=O)NCC(=C)Br
inactive: [1] -27.5% | [2] -11.8% | [3] -3.35% | [4] -5.9% | [5] -21.4% | [6] -57.7%

Oc1ccc(O)c(CNc2ccc(C(O)C(F)(F)F)cc2)c1 (stereo not given)
inactive: [1] 14.9% | [2] 9.2% | [3] 16.8% | [4] 6.45% | [5] 22.1% | [6] 15.9%

O=C(O)CN(CCO)CCN(CC(=O)O)CC(=O)O.[Fe+2]
inactive: [1] 6% | [2] -32% | [3] -18.5% | [4] 18.6% | [5] -14.5% | [6] 2.25%

O=I(=O)c1ccccc1
inactive: [1] 3.95% | [2] 9.7% | [3] 17.5% | [4] 26.6% | [5] 20.1% | [6] 17.9%

COC(=O)c1cccc(C(=O)OC)c1
inactive: [1] -33.1% and 14.2% | [2] -3.45% and -1.6% | [3] -14.4% and 18.8% | [4] 5.2% and -1.7% | [5] -1.9% and 19.4% | [6] 3.75% and 15.4%

Cc1cccc(NC(=O)c2ccc(Cl)cc2Cl)c1
inactive: [1] 9.1% | [2] 14.1% | [3] 6.8% | [4] 13.6% | [5] 21.3% | [6] 22.2%

O=C(CCCn1ccnc1[N+](=O)[O-])NCCn1cnc([N+](=O)[O-])n1
inactive: [1] 7% | [2] 17.2% | [3] -6.05% | [4] -6.2% | [5] -4.8% | [6] -16.1%

Cc1nc(C(N)=S)sc1C(=O)C/C(=N/N)C(=O)Nc1ccc(Cl)cc1
inactive: [1] 2.05% | [2] -8.55% | [3] 3.2% | [4] -3.65% | [5] -17.8% | [6] -20.9%

Cc1ccc(C(=O)/C=C/c2cccc3ccccc23)cc1
inactive: [1] 16.1% | [2] 3.65% | [3] 21.5% | [4] 4.25% | [5] 9.95% | [6] 3.95%

C/C(CC(=O)Nc1cc(C)ccc1C)=N\NC(=O)c1ccncc1
inactive: [1] 11.8% | [2] -0.4% | [3] 10.7% | [4] 22.7% | [5] -0.75% | [6] 1.15%

NNc1nc(N2CCCCC2)c2[nH]cnc2n1
inactive: [1] 1.1% | [2] -7.65% | [3] -5.6% | [4] 0.1% | [5] 11.8% | [6] 4.95%

c1ccc(CC2=NCCO2)cc1
inactive: [1] -5.55% | [2] 2.25% | [3] -3.3% | [4] -33% | [5] 3.85% | [6] -25.9%

Cc1nc(Nc2ccc(Cl)cc2)c2cnn(-c3ccc(Cl)cc3)c2n1
inactive: [1] -1.9% | [2] -2.25% | [3] -7.95% | [4] -41% | [5] -2.3% | [6] -5.05%

O=[N+]([O-])c1ccc(CS(=O)Cc2ccccc2)cc1 (stereo not given)
inactive: [1] 10.9% | [2] -18.6% | [3] 1.35% | [4] 0.05% | [5] 6.75% | [6] 31.7%

Nc1ccc(S(=O)(=O)CCS(=O)(=O)c2ccc(N)cc2)cc1
inactive: [1] 5.65% | [2] -4.5% | [3] 0.55% | [4] -25.1% | [5] 4.45% | [6] 0.8%

CC(=O)NC1(NC(C)=O)C2CC(C1Cc1ccccc1)C(C)(C)C2C (stereo not given)
inactive: [1] 4.75% | [2] -14.7% | [3] -18.6% | [4] -11.6% | [5] -43.5% | [6] -38.5%

O=C(O)CCCCCCC(=O)O
inactive: [1] 2.1% | [2] -4.85% | [3] 2.85% | [4] 2.95% | [5] 0.9% | [6] -2.3%

CCOC(=O)Cc1nc(/C(C#N)=C/c2ccco2)[nH]c(=O)c1C#N
inactive: [1] 2.4% | [2] 7.8% | [3] 30.9% | [4] 34.2% | [5] 8.15% | [6] 39.6%

Cc1nc2[nH]c(=O)[nH]c(=O)c2s1
inactive: [1] -5.65% | [2] 4.15% | [3] -1.25% | [4] -6.6% | [5] -10.8% | [6] -2.35%

N#CCSc1ncnc2nc[nH]c12
inactive: [1] 4.25% | [2] 1.65% | [3] -5.95% | [4] 5.6% | [5] 4.8% | [6] 0.15%

Cc1cc(C)c2c(=O)n(-c3ccccc3C)c(=S)n(-c3ccccc3C)c2n1
inactive: [1] 31.4% | [2] 8.35% | [3] 2.25% | [4] 1.95% | [5] -4.1% | [6] 24.7%

OCC(O)C1OC(O)C(O)C(O)C1O (stereo not given)
inactive: [1] 1.45% | [2] -7.75% | [3] -32.2% | [4] -49.4% | [5] -6.75% | [6] 10.4%

CCCN(CCC)CC(O)CNc1cc(OC)cc2cccnc12 (stereo not given)
inactive: [1] 9.75% | [2] -16.2% | [3] 6.7% | [4] -35.7% | [5] 19.9% | [6] 5.7%

c1ccc2c(c1)ccc1c[n+]3ccccc3cc12
inactive: [1] 26.6% | [2] 23.1% | [3] 22.2% | [4] 44.5% | [5] 9.25% | [6] 61.9%

CC(C)OC(=O)Oc1cccc(OC(=O)OC(C)C)c1
inactive: [1] 3.15% | [2] -28.8% | [3] 2.15% | [4] 6.95% | [5] 8.5% | [6] 9.3%

O=S(=O)(Nc1cccc(O)c1)c1ccccc1
inactive: [1] 6% | [2] -12.1% | [3] 6.8% | [4] 14.7% | [5] 3% | [6] 13.2%

COc1cc(O)c2c(=O)cc(-c3ccc(O)cc3O)oc2c1CC=C(C)C
inactive: [1] 43.5% | [2] 0.4% | [3] -0.25% | [4] 17.7% | [5] -2.8% | [6] -20.5%

CCOC(=O)/C(=C\c1ccccc1)c1ccccc1
inactive: [1] 7.15% | [2] 5.5% | [3] 9.65% | [4] 7.85% | [5] 27.1% | [6] -6.8%

O=[N+]([O-])c1ccc[nH]c1=S
inactive: [1] -5.15% | [2] -15.8% | [3] -20.4% | [4] -7.35% | [5] 23% | [6] -35.6%
